Shiga inhibitor = inhibitors of Shiga toxin in Vero cells; Vero cells, Shiga toxin protein synthesis inhibition reporter; inhibition, % at 38.7 µM; 9.2% of 290,000 active; AID 2315; in the data active means inhibition mostly above about 28%, no sharp cut-off; inactive means mostly below about 43%
Lassa entry inh = inhibitors of Lassa virus binding or cell entry; Lassa virus pseudotype entry inhibition, cell reporter; Potency, µM (doses to about 37.9 µM), most hits filed as inhibitors; 1.2% of 300,000 active; calls by dose curve; tested in HEK293 cells; further: nearly all actives have a fitted effect of over 50% in size
Marburg entry inh = Marburg virus entry inhibition; Marburg virus pseudotyped entry inhibition, cell reporter; Potency, µM (highest dose often 37.8 µM), actives largely listed as inhibitors; 1.8% of 300,000 active; calls by dose curve; tested in HEK293 cells
Vaccinia mCherry = inhibitors of vaccinia virus infection (mCherry reporter signal); 0.63% of 310,000 active; AID 720579; Potency, µM (titrated, usually from 36.5 µM), hits mostly inhibitors; Vaccinia virus mCherry reporter infection, fluorescence; calls by dose curve; tested in A549 cells; further: nearly all actives have a fitted effect of over 35% in size
CHX counter = counter-screen hit for Shiga toxin inhibitors, cycloheximide; cell reporter, cycloheximide protein synthesis inhibition counterscreen; max response, %; 12% of 300,000 active; in the data active means max response mostly above about 13%, no sharp cut-off; inactive means mostly below about 14%; further: read at 38.3 µM for the half of the compounds with a filed dose
Vaccinia Venus = inhibitors of vaccinia virus (Venus reporter); Potency, µM (doses to about 36.5 µM), actives largely listed as inhibitors; Vaccinia virus Venus reporter expression, fluorescence; 0.46% of 330,000 active; calls by dose curve; tested in A549 cells; further: nearly all actives have a fitted effect of over 30% in size
A number is an active result; - = inactive; ? = inconclusive; . = no result given; [ ] = another dose, or the depositor's remark. Shown is part of a subset that was picked to be rich in hits.

SMILES	Shiga inhibitor	Lassa entry inh	Marburg entry inh	Vaccinia mCherry	CHX counter	Vaccinia Venus
O=C(CCCCCn1c(=S)[nH]c2ccc(N3CCOCC3)cc2c1=O)NCc1ccc(Cl)cc1	-	?	?	-	-	-
Cc1ccc(S(=O)(=O)CC(=O)Nc2nc3ccc(S(N)(=O)=O)cc3s2)cc1	-	.	.	.	-	.
CCOc1ccc(CCN2C(=S)N([C@@H](CC(C)C)CN3CCCC3CN3C(=S)NC[C@@H]3Cc3ccc(O)cc3)C[C@@H]2Cc2ccccc2)cc1 (some centres not stated)	.	.	.	-	.	?
Cc1cc(-c2ccco2)n(-c2ccccc2)n1	-	?	-	.	-	.
COC(=O)NN=C1CCC(c2ccccc2)CC1 (configuration not stated)	30.5	-	-	?	-	-
COc1ccc(-n2nc([N+](=O)[O-])c(=NCCc3ccccc3)n2O)cc1	-	-	?	-	15	-
COc1ccc(C(=O)N/C(=C\c2cn(C)c3ccccc23)C(=O)N2CCN(C)CC2)cc1OC	-	.	.	.	-	.
COc1ccc2nc(Sc3c([N+](=O)[O-])nc(C)n3Cc3ccccc3)[nH]c2c1	-	16µM	?	.	-	.
O=C(O)Cn1c2ccccc2c2nc3ccccc3nc21	.	.	.	-	.	-
O=C(CN1CCc2ccccc2C1)Nc1ccc(F)cc1	-	.	.	.	-	.
Cc1cccc(NC(=O)c2cc(-c3cc(C)cc(C)c3O)n[nH]2)c1	39.5	.	.	.	13.1	.
O=C(c1cccc(-c2ccc(O)cc2)c1)N1CCOCC1	-	-	-	-	13	-
CC1Cc2cc(/C(O)=C3/C(=O)C(=O)N(Cc4cccnc4)C3c3cccc(O)c3)ccc2O1 (configuration not stated)	66	.	.	.	34	.
O=C(O)CCCN1C(=O)C2C3CCC(C3)C2C1=O (configuration not stated)	.	.	.	-	.	-
CCOC(=O)N1CCC(N2C(=O)c3ccccc3C2Nc2ccc3c(c2)OCCO3)CC1 (configuration not stated)	128	.	.	.	161	.
Cc1cc(NC(=O)c2ccccc2Cl)ccc1NC(=O)c1ccccc1	.	?	.	-	.	-
C=CCn1c(-c2cc3c(s2)CCC(CC)C3)n[nH]c1=S (configuration not stated)	-	?	-	-	24	-
CCOC(=O)Cc1ccc(NC(=O)N2CCOc3ccc(C)cc32)cc1	.	-	.	-	.	-
CC/C(=N\NC(=O)c1cc(C2CC2)[nH]n1)c1ccccc1	68.6	.	.	.	15.4	.
Cc1cc(Cl)ccc1Nc1nc(NCc2ccco2)nc2nccnc12	.	.	.	-	.	-
Cn1c(N/N=C/c2cc3ccccc3nc2Cl)nc2ccccc21	78	?	?	-	-	-
C=CCn1c(NCc2cc(Cl)ccc2O)nc2ccccc21	-	?	?	-	-	?
COc1cccc(N(C(=O)c2nc3nccc(C)n3n2)c2nc3ccccc3s2)c1	-	?	?	?	27.2	?
Cn1c(=O)c(Oc2ccc(F)cc2)c(O)c2ccccc21	-	-	-	?	-	-
O=C(NN=C1CCCC1)c1cc(-c2ccc(F)cc2)nc2ccccc12	-	?	?	-	-	-
SMILES	Shiga inhibitor	Lassa entry inh	Marburg entry inh	Vaccinia mCherry	CHX counter	Vaccinia Venus
COc1cn(CC(=O)Nc2ccccc2)c(CN2CCCCC2)cc1=O	.	-	.	-	.	-
O=C(NC1=NCCS1)c1ccc(OCC2CCCO2)cc1 (configuration not stated)	51	?	?	-	30	-
COc1ccc(NC(=O)CCS(=O)(=O)c2ccccc2)c(OC)c1	36.4	?	?	.	15.1	.
CC1(C)NC(=O)N(CC(=O)OCc2cc(=O)n3cc(Br)ccc3n2)C1=O	-	?	?	-	-	-
Cc1cccc(OCC(=O)Nc2ccc(Cl)c(-c3nc4ncccc4o3)c2)c1C	.	?	-	-	.	-
CC(C)Oc1ccc(C(CCN)C2CCCCC2)cc1 (configuration not stated)	-	?	?	12.6µM	-	?
COCCCNC(=S)NNC(=O)c1ccc(S(=O)(=O)N2CCC(C)CC2)cc1	-	-	-	-	-	-
Nc1nonc1C(=O)N/N=C/c1cc(Br)ccc1O	81.8	?	?	?	31.7	?
COC(=O)c1ccc(CN2C(=O)[C@]3(OCCC=C[C@@H]3C)c3cc(OC)ccc32)cc1	.	.	-	.	.	.
COc1ccc(CC(N)c2csc(NC(=O)NCCc3ccccc3)n2)cc1 (configuration not stated)	.	.	.	-	.	-
CCOc1ccc(N2CC(C)Cn3c2nc2c3c(=O)n(CC(=O)O)c(=O)n2C)cc1 (configuration not stated)	.	-	-	-	.	-
Cc1cc(C)nc(NC(=S)Nc2ccc(F)cc2F)c1	-	-	?	-	-	-
Cn1cnc(S(=O)(=O)N2CCCC(C(=O)Nc3ccc(OC(F)(F)F)cc3)C2)c1 (configuration not stated)	.	-	.	-	.	-
CCc1ccc(CNC(=O)c2ccc(NC(=O)N3CCCCc4ccccc43)cc2)cc1	.	-	.	-	.	-
O=C1Nc2ccccc2SC1c1ccccc1 (configuration not stated)	-	.	.	.	-	.
CC(=O)C(=Nc1ccc(Cl)cc1Cl)NNc1cccc(Cl)c1	-	10µM	?	-[1.46 µM]	-	?
O=C(c1ccoc1)N1CCCC(CO)(CCCc2ccccc2)C1 (configuration not stated)	-	.	.	.	-	.
Cc1cccc(N(Cc2ccccc2)C(=O)CCl)c1	-	-	?	-	-	-
Cc1ccc(C2=NN(C(=S)Nc3ccccc3)C(c3ccco3)C2)cc1 (configuration not stated)	71	-	-	-	39	-
Cc1nn(-c2ccccc2)c(NC(=O)C(C)C)c(-c2ccccc2)c1=O	-	-	-	-	-	-
CCOC(=O)Nc1nnc(-c2cccc(OC)c2)s1	-	-	-	-	15	-
CCCN1C(=O)COc2ccc(-c3n[nH]c(=O)c4ccccc34)cc21	-	-	10µM	-	-	-
Cc1ccc(C(=O)N/N=C/c2ccc(-c3ccc(Br)cc3[N+](=O)[O-])o2)o1	-	-	-	-	18	-
CC(C)OC(=O)CSc1ncnc2c1cnn2-c1ccccc1	-	-	-	-	-	-
O=S(=O)(c1ccc(F)cc1)N(CC(O)Cn1c2ccccc2c2ccccc21)c1ccccc1 (configuration not stated)	.	?	?	-	.	-
SMILES	Shiga inhibitor	Lassa entry inh	Marburg entry inh	Vaccinia mCherry	CHX counter	Vaccinia Venus
C1=C(c2ccc(-c3ccccc3)cc2)Nc2ncnn2C1c1ccco1 (configuration not stated)	92	-	?	.	31	-
Cc1ccc(Nc2ncnc3sc(C)c(C)c23)cc1C	-	-	-	-	31	-
COCCC(=O)N1CCC(Oc2ccc(C(=O)NCCc3cnn(C)c3)cc2)CC1	-	-	-	-	-	-
Cc1cc(C)nc(N/N=C/c2ccccc2Cl)n1	94	.	.	.	59	.
COc1ccc2nc(SCC(=O)c3c(C)[nH]c4ccccc34)nc(C)c2c1	.	-	-	-	.	-
COC(=O)CC1=C(C(=O)OC)[C@H](c2ccc3c(c2Cl)OCO3)C(C#N)=C(N)O1	.	.	-	.	.	.
COc1cccc(-c2nnc(SCC(=O)N(C(C)C)C(C)C)o2)c1	55.8	?	-	.	-	.

Screening data as filed in PubChem BioAssay.
